# Hits are enriched below; roughly 3.6% of the tested compounds scored in any of these assays.
# Rango-impB inh = qHTS Assay for Inhibitors of Rango (Ran-regulated importin-beta cargo) - Importin beta complex formation; AID 540263, 2011; hit rate 0.031% among 340,000; Importin subunit beta-1 (Homo sapiens), Q14974; Potency, µM (titrated, usually from 92.2 µM), for the others: at the top dose inhibition of complex formation; Rango CFP/YFP FRET sensor + importin beta, 45 min; calls by dose curve;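 further: potency means the concentration at half of the fitted maximal effect; 0% = DMSO wells and 100% = buffer wells lacking importin beta; nearly all actives have a fitted effect of over 15% in size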
# Target sequence (Q14974 whole entry, looked up): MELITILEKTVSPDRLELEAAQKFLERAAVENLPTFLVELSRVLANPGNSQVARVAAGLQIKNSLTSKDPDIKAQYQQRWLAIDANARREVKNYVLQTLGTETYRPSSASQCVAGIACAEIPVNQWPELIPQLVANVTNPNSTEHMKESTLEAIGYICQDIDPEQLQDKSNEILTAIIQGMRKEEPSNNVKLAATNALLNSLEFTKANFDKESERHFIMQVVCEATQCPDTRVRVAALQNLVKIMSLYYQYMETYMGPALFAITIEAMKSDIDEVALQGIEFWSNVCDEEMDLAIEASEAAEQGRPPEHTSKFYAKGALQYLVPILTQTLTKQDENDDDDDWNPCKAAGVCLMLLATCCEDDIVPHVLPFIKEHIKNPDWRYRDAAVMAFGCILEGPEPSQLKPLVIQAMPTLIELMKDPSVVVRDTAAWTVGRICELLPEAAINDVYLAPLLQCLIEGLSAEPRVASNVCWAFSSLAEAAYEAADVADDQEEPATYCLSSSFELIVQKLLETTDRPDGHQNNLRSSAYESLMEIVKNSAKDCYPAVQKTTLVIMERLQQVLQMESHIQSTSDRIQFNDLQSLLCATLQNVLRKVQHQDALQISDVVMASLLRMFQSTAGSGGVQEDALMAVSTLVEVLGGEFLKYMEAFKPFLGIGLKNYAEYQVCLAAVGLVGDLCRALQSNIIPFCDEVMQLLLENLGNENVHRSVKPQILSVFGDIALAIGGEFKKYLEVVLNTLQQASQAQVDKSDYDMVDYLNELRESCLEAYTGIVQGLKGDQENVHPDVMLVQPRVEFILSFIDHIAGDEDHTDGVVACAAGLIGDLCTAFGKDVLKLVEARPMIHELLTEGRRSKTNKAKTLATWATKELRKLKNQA
#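 FRET biosensor Rango (snurportin 1 IBB between N-terminal EYFP and C-terminal Cerulean), 50 nM in PBS/1 mM DTT/0.02% Tween-20/0.1% BSA, preincubated 5 min RT with compound; 0.125 microM importin beta added, 45 min RT, CFP/YFP FRET ratio read.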
# PLK1 PBD block = qHTS for Inhibitors of PLK1-PDB (polo-like kinase 1 - polo-box domain): Primary Screen; Serine/threonine-protein kinase PLK1 (Homo sapiens), P53350; Plk1 PBD binding of FITC phosphopeptide, fluorescence polarization; Potency, µM, inactives show max response, negative = inhibition, actives largely listed as inhibitors; hit rate 2.8% among 360,000; AID 720504, 2013; further: potency means the concentration at half of the fitted maximal effect; series mostly up to about 57 µM; on the % scale 0 is the no-effect control and ±100 the full control effect; nearly all actives have a fitted effect of over 65% in size
# Rango dissoc inh = qHTS Assay for Inhibitors of RanGTP induced Rango (Ran-regulated importin-beta cargo) - Importin beta complex dissociation; Snurportin-1 (Homo sapiens) + GTP-binding nuclear protein Ran (Homo sapiens) + Importin …; Biochemical FRET Rango-importin beta, RanGTP-induced dissociation; Potency, µM (highest dose often 46.1 µM), for the others: at the highest dose activity change, negative = inhibition; hit rate 0.071% among 340,000; calls by dose curve; further: potency means the concentration at half of the fitted maximal effect; % of control where 0% means no effect; nearly all actives have a fitted effect of over 45% in size
#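 Two FRET readings bracket the reaction: one 5 min after compound meets Rango–importin beta, another 45 min after RanGTP-RCC1 (0.6 uM Ran, 0.2 uM RCC1, 2 mM GTP) is added. Only the second defines inhibition.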
# VDR inhibitor = Inhibitors of the vitamin D receptor (VDR): qHTS | VDR-SRC2-3 peptide fluorescence polarization, 2 h | Potency, µM, for inactives: max response, negative = inhibition, hits mostly inhibitors | hit rate 0.93% among 400,000; further: potency means the concentration at half of the fitted maximal effect; on the % scale 0 is the no-effect control and ±100 the full control effect
#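 Compounds are added to VDR with labelled SRC2-3 coactivator peptide and held 2 h at room temperature. Inhibition of the VDR–peptide interaction is then read as a change in fluorescence polarization.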
# PI5P4K alpha inh = qHTS for Inhibitors of phosphatidylinositol 5-phosphate 4-kinase (PI5P4K). max response, %. Phosphatidylinositol 5-phosphate 4-kinase type-2 alpha (Homo sapiens), P48426. AID 652105, 2013. PI5P4Kalpha enzyme, ADP-Glo luminescence, 60 min; active compounds read low. hit rate 1.2% among 330,000; active means max response of -50% or lower; inconclusive means between -30% and -50%; inactive means -30% or higher; further: value at the top dose of about 77 µM; on the % scale 0 is the no-effect control and ±100 the full control effect
#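 Reactions run in 0.038 M HEPES pH 7.4, 0.28 mM EGTA, 0.1% CHAPS and 5% DMSO, with PI5P4Kalpha, substrate, compound and 5 microM ATP final, one hour at room temperature. Readout is ADP-Glo luminescence.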
# KAT2A inh = qHTS Assay for Inhibitors of GCN5L2; Histone acetyltransferase KAT2A (Homo sapiens), Q92830; GCN5L2 HAT assay, ThioGlo1 CoA-SH fluorescence; Potency, µM (highest dose often 58.9 µM), without a hit: at the top dose activity change, negative = inhibition, usual class: inhibitors; hit rate 0.21% among 390,000; AID 504327, 2011; further: potency means the concentration at half of the fitted maximal effect; on the % scale 0 is the no-effect control and ±100 the full control effect
#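 qHTS, 1536-well. 20nM enzyme, pH 7.5 HEPES/EDTA/Tween-20 buffer; 15 min compound preinc., RT. Start: 75uM H3(1-25), 70uM AcCoA, 50uM ThioGlo1. Read Ex340/Em540 at t=0 (autofluorescence flag) and t=20 min.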
# TbPYK inh = qHTS of Trypanosoma Brucei Inhibitors: Confirmatory Assay for Cherry-picked Compounds. shares compounds with PLK1 PBD block. recombinant TbPYK, Kinase-Glo ATP luminescence. Potency, µM (series often up to 76.9 µM), for the others: at the top dose activity change, negative = inhibition, most hits filed as inhibitors. hit rate 67% among 890; further: potency means the concentration at half of the fitted maximal effect; on the % scale 0 is the no-effect control and ±100 the full control effect; nearly all actives have a fitted effect of over 70% in size
# TbPYK ADP-Glo = qHTS of Trypanosoma Brucei Inhibitors: Orthogonal Assay for Cherry-picked Compounds. Potency, µM (top dose mostly 76.9 µM), without a hit: at the highest dose activity change, negative = inhibition, hits mostly inhibitors. recombinant TbPYK, ADP-Glo luminescence, 60 min. hit rate 62% among 890. AID 720584, 2013. shares compounds with PLK1 PBD block; further: potency means the concentration at half of the fitted maximal effect; on the % scale 0 is the no-effect control and ±100 the full control effect; nearly all actives have a fitted effect of over 75% in size
# An asterisk follows results filed as active; ? = inconclusive; · = no result shown; [ ] = remark or other dose. Unless noted, the call rests on the fitted dose curve; in most records, active means well fitted curve in the direction sought with a large enough effect; inconclusive means small, poorly fitted or top-dose-only effect, or another doubt; inactive means no such curve, though single readings can be large; an effect the other way counts as inactive or inconclusive.
SMILES,Rango-impB inh,PLK1 PBD block,Rango dissoc inh,VDR inhibitor,PI5P4K alpha inh,KAT2A inh,TbPYK inh,TbPYK ADP-Glo
C=CCN1C(=O)/C(=c2\sc3nc(=O)c(Cc4ccc(OC)c(OC)c4)nn3c2=O)c2ccccc21,-4%,11µM*,17%,40µM*,-28,-30%,?,35µM*
Oc1ccc(/C=N/N2CCCCC2)c(O)c1O,?,11µM*,1%,?,?,1%,32µM*,35µM*
CCOC(=O)CNC(=O)C1CCCCC1,·,·,·,-15%,·,·,·,·
O=C(O)c1ccccc1-c1ccc(C=c2sc3nc4cc(Br)cnc4n3c2=O)o1,·,?,·,·,-89*,·,14µM*,16µM*
CSc1ccc(CNC(=O)C2CCCN(S(=O)(=O)N(C)c3ccc(F)cc3)C2)cc1 (stereo not drawn),·,·,·,11%,·,-8%,·,·
Cc1ccc(/C=C2/NC(=O)N(Cc3ccccc3F)C2=O)o1,-1%,-3%,-5%,79µM*,-14,38%,?,35µM*
O=C(Nc1cc(F)ccc1F)N1CCC(CN2CCCC2)CC1,·,·,·,10%,·,1%,·,·
Cc1noc(NS(=O)(=O)c2ccc(NC(=O)CSc3nc4c(cc3C#N)CCC4)cc2)c1C,-4%,?,10%,2%,-11,0%,?,32µM*
O=C(N/N=C/c1ccccc1)c1[nH]ncc1Br,0%,-8%,-16%,8%,-12,1%,-27%,1%
CCCc1cc(=O)oc2cc(C)cc(OC(=O)c3ccco3)c12,-1%,-8%,-15%,-6%,·,0%,6%,-11%
CC(=O)N1CC[n+]2c(-c3ccc(Cl)cc3)csc21,1%,6µM*,-1%,20µM*,-20,-8%,16µM*,7.1µM*
O=C1C=CC(=O)N1CCNc1ncc(C(F)(F)F)cc1Cl,3%,2.7µM*,15%,22µM*,-18,0%,1.3µM*,4µM*
CN(C)C(=S)N=Nc1[nH]c2ccccc2c1O,-1%,17µM*,-19%,0%,-9,-3%,5.6µM*,6.3µM*
CN(C)c1ccc(-c2nccc(Nc3ccc(F)cc3)n2)cc1,·,·,·,?,·,-27%,·,·
COc1ccc(CNC(=O)c2cnc(N3CCCC3)nc2C)cc1,·,·,·,-4%,·,5%,·,·
O=C1C(=Cc2ccccc2Cl)CCc2ccccc21,·,-18%,·,·,-27,·,25µM*,9%
CC(=O)c1cccc(NC(=O)c2c(-c3ccccc3)c(-c3ccccc3)nn(C)c2=O)c1,·,·,·,8%,·,-3%,·,·
Cc1c(N2C(=O)/C(=C\c3ccccc3O)SC2=S)c(=O)n(-c2ccccc2)n1C,8%,1.7µM*,12%,?,?,?,4.5µM*,7.9µM*
Cc1c(C(=O)NCCc2ccc(Cl)cc2)cccc1-n1cnc2cccnc21,·,·,·,8%,·,0%,·,·
NCc1ccc2[nH]c(=O)[nH]c2c1,2%,3%,6%,?,-6,-4%,·,·
